Test results taken from ChEMBL document CHEMBL4513216, “Probing the Open Global Health Chemical Diversity Library for Multistage-Active Starting Points for Next-Generation Antimalarials” (ACS Infect Dis, 2020).
About 8,600 (12%) of roughly 69,000 compounds showed an effect of 50% or more. Many of the other results were omitted from the sample, so strong results are more common in it than they were.

These compounds were tested on Plasmodium berghei (assay: Screen against P. berghei liver stage (PbLuc), transformed with Luciferase, at 10uM). Conditions: tested at 10 uM.
Type: functional, HepG2
Cc1cc(CN2CCCC2c2c(C)nn(C)c2Cl)on1 (centres undefined) was tested, and the INHIBITION was 47%.
CC(C)Nc1cccc(CC2CCN(S(C)(=O)=O)CC2)n1 was tested, and the INHIBITION was 41.2%.
Compound CC(C)N1CCc2ncn(C)c2C1C(=O)N1CCOCC1 (centres undefined) has an INHIBITION of 29%.
CC(NCC1CCN(CCO)CC1)c1cccc(Cl)c1 (centres undefined) gave an INHIBITION of 40.4%.
CCN1CCOCC2(CCCN(C(=O)c3ccccc3F)C2)C1 (centres undefined) was tested, and the INHIBITION was -60.3%.
With COC(=O)CSCc1noc(-c2ccc(C)cc2)n1 the INHIBITION was 91.3%.
Cc1oncc1C(=O)N1CC[C@H]2[C@H](C[C@@H](CN3CCCC3)N2C)C1 was tested, and the INHIBITION was 16.6%.
Cc1c(CNC(=O)NCc2cccc(-n3cncn3)c2)cnn1C showed an INHIBITION of -40.4%.
In the case of Cc1cc(N2CCN(Cc3ccccc3)CC(O)C2)cc(C)n1 (centres undefined), the INHIBITION was 36.8%.
For CCc1nnc(Nc2cccc(C3CCN(C)CC3)n2)s1, the INHIBITION was 12.3%.
COc1ccc(-c2ccc(C3CNCCO3)nc2)cc1 (centres undefined) was tested, and the INHIBITION was 91.6%.
With O=C1O[C@@H]2CN(Cc3ccncc3)C[C@@H]2N1CCCN1CCOCC1 the INHIBITION was -43.5%.
Compound O=C(NCCNc1ncccn1)N1CCN(C2CCCC2)CC1 has an INHIBITION of 21.6%.
CN1CC2(CCCN(c3cnccn3)C2)OC1=O (centres undefined) was tested, and the INHIBITION was 61%.
COc1cccc(CC(=O)NCCc2nnc3n2CCCCC3)c1 was tested, and the INHIBITION was -11.3%.
Cc1ccc(S(=O)(=O)N2CC[C@@H](O)C2)c(F)c1 showed an INHIBITION of 2.25%.
Compound CN(CCc1ccccn1)c1cnn(C)c(=O)c1Br has an INHIBITION of -18.9%.
In the case of CC/C(C)=C/CCN1CCN(C)C2(CCNC(=O)CC2)C1 (centres undefined), the INHIBITION was 35.9%.
For CCc1ccsc1C(=O)N1CCN(CC(C)(C)O)CC1, the INHIBITION was -13.5%.
In the case of O=C(c1cccs1)N1C[C@@H]2OCCN(CC3CCCO3)[C@@H]2C1 (some centres undefined), the INHIBITION was -17.1%.
Compound O=C(NCc1cc(-c2ccccc2)no1)NCC1CCCO1 (centres undefined) has an INHIBITION of 1.06%.
CCc1nc(CN2CCCN(c3ncnc4ccccc34)CC2)no1 gave an INHIBITION of 86.8%.
CCOc1ccccc1CCC(=O)Nc1c(C)nn(C)c1C gave an INHIBITION of 22.6%.
CC(C)N(C)C(=O)C1=NOC2(CCN(C(=O)c3cccn3C)C2)C1 (centres undefined) was tested, and the INHIBITION was 13.3%.
CCCNC(=O)c1nc2c(o1)CN(C(C)=O)C2 was tested, and the INHIBITION was -0.388%.
For OCc1csc(N2CCCC(COc3cccc(F)c3)C2)n1 (centres undefined), the INHIBITION was 39.9%.
With CC(=O)N1CC[C@@H]2CN(C(=O)c3ccco3)CCO[C@@H]2C1 the INHIBITION was 48.3%.
CCN1C(=O)C2(CCOCC2)c2cc(NC(=O)c3cnccn3)ccc21 was tested, and the INHIBITION was -28.8%.
Compound Nc1nc2c(c(NCc3nccs3)n1)CCN(CC1CCCC1)CC2 has an INHIBITION of 76.6%.
O=C(Cn1ccc2cc(Br)ccc21)NC[C@@H]1CCCN2CCCC[C@H]12 gave an INHIBITION of 58.3%.
Cc1noc(CNC(=O)C2CSCCC(=O)N2)n1 (centres undefined) gave an INHIBITION of 61.6%.
For CN(Cc1cnn(C)c1)C(=O)Cc1ccc2c(c1)OCCO2, the INHIBITION was -18.5%.
With CN1CCN([C@@H]2CN(C(=O)c3cc4ccc(F)cc4[nH]3)C[C@H]2O)CC1 the INHIBITION was 36%.
CCOc1cc(CN(C)CC(C)(C)O)ccc1OC(F)F gave an INHIBITION of -2.13%.
Nc1ncnc2nc(C3CCN(C(=O)Cc4ccccc4)C3)ccc12 (centres undefined) showed an INHIBITION of 6.3535%.
With O=C(c1ccco1)N1CCCC(c2cc(C(F)F)n3ncnc3n2)C1 (centres undefined) the INHIBITION was 14.8%.
O=C(c1ccc2c(c1)OCO2)N1CCC(Nc2cccnn2)CC1 was tested, and the INHIBITION was 31.9%.
Work on O=C(Cc1ccccn1)N1CCCC(c2nccn2CC2CCC2)C1 (centres undefined) yielded an INHIBITION of 10.7%.
In the case of COc1cccc(-c2nc(CNCCn3cccn3)cs2)c1, the INHIBITION was 31.8%.
Compound CC(Cn1cncn1)NC(=O)c1cn(Cc2ccccc2F)nn1 (centres undefined) has an INHIBITION of 68.8%.
For Cc1nnc(N2CCc3cnc(C(C)C)nc3C2)c(C#N)c1C, the INHIBITION was 6.72%.
CNC(=O)c1ccc(S(=O)(=O)NCc2cccnc2N(C)C)cc1 showed an INHIBITION of 29.7%.
Work on CC(C)[C@H]1CN(c2cnccn2)C[C@@H]1NC(=O)C1(C#N)CCOCC1 yielded an INHIBITION of 49.5%.
Work on O=C(CN1CCCC1)N1CCCC(c2cc(=O)n3c(n2)CCCCC3)C1 (centres undefined) yielded an INHIBITION of 14.7%.
CCC(C)N(Cc1cccnc1)Cc1ccccc1Cn1cccn1 (centres undefined) gave an INHIBITION of 31.3%.
With Cc1cccc(CN2C[C@@H]3CN(C(=O)c4ccsc4)C[C@@H]3C2=O)n1 the INHIBITION was 23.6%.
COCc1nc(-c2ccnc(N3CCNCC3)n2)no1 was tested, and the INHIBITION was 38.3%.
For Cc1nn(C)c(N2CCOCC2)c1CNC1COc2ccccc2C1 (centres undefined), the INHIBITION was 5.03%.
Compound CN(C(=O)CCc1ccncc1)C1CCCN(CCc2ccccc2)C1 (centres undefined) has an INHIBITION of -8.07%.
For O=C(O)[C@]12CCCN(Cc3ccsc3)C[C@H]1CN(c1ccccn1)C2, the INHIBITION was 1.48%.
CN(C)c1ccc(C(=O)Nc2ccn(CCc3ccncc3)n2)cc1 showed an INHIBITION of 5.91%.
Work on Cc1ccccc1C(Nc1ncnc2c1CCNC2)c1ccccc1 (centres undefined) yielded an INHIBITION of 36.8%.
Cc1noc2ncc(S(=O)(=O)N3CCCC(C)(C)CC3)cc12 showed an INHIBITION of 36.1%.
For COc1ccccc1CN1C(=O)O[C@@H]2CN(c3nc(C)cnc3C)C[C@@H]21, the INHIBITION was 20.9%.
CCc1n[nH]c(C(=O)N2CCN(c3ccc4ccccc4c3)CC2)c1C showed an INHIBITION of 61.1%.
Work on CCCn1cc(C(=O)N2CCCC2(C)c2nc(C)cc(C)n2)cn1 (centres undefined) yielded an INHIBITION of -3.02%.
With COCCN(C)C[C@H]1C[C@H](CO)CN(C(=O)c2ccc(=O)n(C)c2)C1 the INHIBITION was 50.7%.
O=C(NCC1(c2ccc(F)cc2)CCCC1)N1CCOC(CO)C1 (centres undefined) showed an INHIBITION of -14.3%.
Work on Cc1cc(=O)n2nc(CNc3cc(Cl)ccc3C)nc2[nH]1 yielded an INHIBITION of 39.2%.
Compound Cc1ccccc1OCCC(=O)N(C)Cc1c(C)noc1C has an INHIBITION of 25.5%.
Work on Cc1ccc(Oc2ccc(NC(=O)NCC3CCOC3)cn2)cc1C (centres undefined) yielded an INHIBITION of 58.2%.
In the case of COc1cccc(CNCCc2cc(F)cc3c2OCOC3)c1OC, the INHIBITION was 30%.
Compound FC(F)Oc1ccccc1CN1CCCC(c2nccn2CC2CC2)C1 (centres undefined) has an INHIBITION of 74.5%.
Work on CCc1nnc(Nc2cccc(C3CCN(CCO)CC3)n2)s1 yielded an INHIBITION of 55.7%.
Work on CC(=O)NC1CCN(c2cnc(C3CCNCC3)cn2)CC1 yielded an INHIBITION of 18.3%.
CN1CCC/C1=N\S(=O)(=O)c1ccc(NC(=O)c2ccc(F)cc2)cc1 was tested, and the INHIBITION was 41.4%.
For CCn1cc(NC(=O)c2c(C)nn(C)c2C)c(C(N)=O)n1, the INHIBITION was 27.4%.
Compound Cc1cccc(CS(=O)(=O)c2nnc(N3CCOCC3)s2)c1 has an INHIBITION of 0%.
For CNC(=O)c1cc2c(nc1NCC(C)C)CCN(S(C)(=O)=O)CC2, the INHIBITION was -26.1%.
Work on CC(C)c1nnc(CN2CCCC(Cn3cncn3)C2)o1 (centres undefined) yielded an INHIBITION of 22.03%.
With COc1ccc(CC(=O)NC2(C#N)CCOCC2)c(Cl)c1 the INHIBITION was -8.4%.
Cc1nc(C)c(S(=O)(=O)NC(=O)c2cccs2)s1 was tested, and the INHIBITION was 22.8%.
CN(C)[C@@H]1CN(Cc2ccc(O)cc2)C[C@H]1c1cn(C)c2ccccc12 gave an INHIBITION of 40.9%.
Cc1cnn(CC2CCN(CC(O)Cn3cccn3)CC2)c1 (centres undefined) gave an INHIBITION of 68.5%.
